Measurements reported in the supplement of paper PMC11732987, “Enantioselective OTUD7B fragment discovery through chemoproteomics screening and high-throughput optimisation” (Communications Chemistry, 2025).

Tests used:
Assay in all cases: log2 ratio of Biotin-Ahx-Ub-VS probe labelling (fragment/DMSO); higher = less target engagement (more negative = stronger competition), active = hit call of the paper (q ≤ 0.05, log2 ratio ≤ -1)
Details in all cases: compound concentration: 200 uM; treatment time: 3 h
OTUD6B = target: T1, OTUD6B (UniProt Q8N6M0)
T1 sequence (whole entry): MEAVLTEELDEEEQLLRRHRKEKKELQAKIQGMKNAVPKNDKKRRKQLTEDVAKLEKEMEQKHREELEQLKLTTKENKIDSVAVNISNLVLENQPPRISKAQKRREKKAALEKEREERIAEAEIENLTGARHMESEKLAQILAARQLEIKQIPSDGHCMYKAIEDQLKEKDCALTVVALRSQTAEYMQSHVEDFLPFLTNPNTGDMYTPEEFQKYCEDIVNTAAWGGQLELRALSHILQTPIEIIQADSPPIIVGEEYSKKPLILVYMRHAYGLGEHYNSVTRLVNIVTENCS
Method in brief: (§1)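 HEK293T lysate in Tris/CHAPS/IGEPAL buffer with protease inhibitors (495 µg per sample) was given fragment at 200 µM or vehicle for 3 h, in triplicate. It then received Biotin-Ahx-Ub-VS at 0.5 µM final for 1 h. Labelled DUBs were NeutrAvidin-enriched, digested with LysC and trypsin, and run by diaPASEF LC-MS/MS. Values are average log2 fragment/vehicle ratios by unpaired t-test on global-median-normalised Spectronaut quantities of proteins with ≥2 unique peptides.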

OTUD7B = target: T2, OTUD7B (UniProt Q6GQQ9)
T2 sequence (whole entry): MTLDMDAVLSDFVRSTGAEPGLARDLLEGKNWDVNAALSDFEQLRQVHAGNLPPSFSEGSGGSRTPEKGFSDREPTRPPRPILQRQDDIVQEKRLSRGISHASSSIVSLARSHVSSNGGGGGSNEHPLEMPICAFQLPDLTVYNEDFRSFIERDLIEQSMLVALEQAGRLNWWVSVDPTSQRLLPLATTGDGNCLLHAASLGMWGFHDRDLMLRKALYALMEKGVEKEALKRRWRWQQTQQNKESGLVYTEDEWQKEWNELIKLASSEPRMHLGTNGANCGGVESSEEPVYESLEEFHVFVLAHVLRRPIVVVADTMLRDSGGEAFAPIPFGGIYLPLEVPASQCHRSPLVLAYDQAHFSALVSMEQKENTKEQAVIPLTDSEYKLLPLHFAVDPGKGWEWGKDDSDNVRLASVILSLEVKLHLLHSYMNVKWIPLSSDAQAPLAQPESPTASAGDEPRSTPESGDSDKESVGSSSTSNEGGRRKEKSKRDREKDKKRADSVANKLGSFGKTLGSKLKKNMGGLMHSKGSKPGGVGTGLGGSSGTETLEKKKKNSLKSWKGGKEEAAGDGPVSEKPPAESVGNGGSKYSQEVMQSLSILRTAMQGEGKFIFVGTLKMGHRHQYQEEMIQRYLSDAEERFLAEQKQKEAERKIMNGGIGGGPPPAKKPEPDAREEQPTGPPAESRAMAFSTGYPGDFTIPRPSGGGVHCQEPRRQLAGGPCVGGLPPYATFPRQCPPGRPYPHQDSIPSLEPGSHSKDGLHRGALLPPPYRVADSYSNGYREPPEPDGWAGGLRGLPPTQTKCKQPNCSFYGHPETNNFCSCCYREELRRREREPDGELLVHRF
Method in brief: as §1

PRPF8 = PRPF8 (UniProt Q6P2Q9)
Method in brief: as §1

PSMD7 = target: T3, PSMD7 (UniProt P51665)
T3 sequence (whole entry): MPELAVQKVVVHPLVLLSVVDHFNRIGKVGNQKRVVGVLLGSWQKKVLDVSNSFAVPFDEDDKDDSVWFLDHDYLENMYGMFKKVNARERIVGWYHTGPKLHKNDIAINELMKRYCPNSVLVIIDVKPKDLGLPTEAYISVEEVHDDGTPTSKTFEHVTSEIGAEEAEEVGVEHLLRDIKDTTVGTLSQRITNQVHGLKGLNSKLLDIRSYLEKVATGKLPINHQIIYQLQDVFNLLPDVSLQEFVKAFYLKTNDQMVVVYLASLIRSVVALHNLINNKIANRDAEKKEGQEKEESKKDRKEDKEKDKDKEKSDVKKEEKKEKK
Method in brief: as §1

UCHL1 = UCHL1 (UniProt P09936)
UCHL1, sequence (P09936 whole entry, looked up): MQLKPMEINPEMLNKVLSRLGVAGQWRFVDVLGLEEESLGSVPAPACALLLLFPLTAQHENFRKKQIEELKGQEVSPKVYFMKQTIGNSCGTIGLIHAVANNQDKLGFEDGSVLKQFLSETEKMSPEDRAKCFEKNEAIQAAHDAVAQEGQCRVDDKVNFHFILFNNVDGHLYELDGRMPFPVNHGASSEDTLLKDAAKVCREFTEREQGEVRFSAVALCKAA
Method in brief: as §1

UCHL3 = target: T4, UCHL3 (UniProt P15374)
T4 sequence (whole entry): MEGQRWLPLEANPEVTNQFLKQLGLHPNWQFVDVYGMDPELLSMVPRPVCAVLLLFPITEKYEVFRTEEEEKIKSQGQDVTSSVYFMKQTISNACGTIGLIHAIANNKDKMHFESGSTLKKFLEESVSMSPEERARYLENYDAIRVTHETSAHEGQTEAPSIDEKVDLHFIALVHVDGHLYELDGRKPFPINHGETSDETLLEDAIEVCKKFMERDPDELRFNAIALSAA
Method in brief: as §1

UCHL5 = target: T5, UCHL5 (UniProt Q9Y5K5)
T5 sequence (whole entry): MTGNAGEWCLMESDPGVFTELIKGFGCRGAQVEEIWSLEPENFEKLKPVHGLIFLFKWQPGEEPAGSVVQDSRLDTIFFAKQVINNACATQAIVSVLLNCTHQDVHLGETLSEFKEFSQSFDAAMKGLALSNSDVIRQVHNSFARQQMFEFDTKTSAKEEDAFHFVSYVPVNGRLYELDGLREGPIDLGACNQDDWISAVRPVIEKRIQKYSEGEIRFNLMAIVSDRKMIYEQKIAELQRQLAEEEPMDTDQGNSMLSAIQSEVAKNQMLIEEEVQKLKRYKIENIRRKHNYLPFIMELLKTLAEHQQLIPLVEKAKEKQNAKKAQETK
Method in brief: as §1

USP10 = USP10 (UniProt Q14694)
USP10, sequence (Q14694 whole entry): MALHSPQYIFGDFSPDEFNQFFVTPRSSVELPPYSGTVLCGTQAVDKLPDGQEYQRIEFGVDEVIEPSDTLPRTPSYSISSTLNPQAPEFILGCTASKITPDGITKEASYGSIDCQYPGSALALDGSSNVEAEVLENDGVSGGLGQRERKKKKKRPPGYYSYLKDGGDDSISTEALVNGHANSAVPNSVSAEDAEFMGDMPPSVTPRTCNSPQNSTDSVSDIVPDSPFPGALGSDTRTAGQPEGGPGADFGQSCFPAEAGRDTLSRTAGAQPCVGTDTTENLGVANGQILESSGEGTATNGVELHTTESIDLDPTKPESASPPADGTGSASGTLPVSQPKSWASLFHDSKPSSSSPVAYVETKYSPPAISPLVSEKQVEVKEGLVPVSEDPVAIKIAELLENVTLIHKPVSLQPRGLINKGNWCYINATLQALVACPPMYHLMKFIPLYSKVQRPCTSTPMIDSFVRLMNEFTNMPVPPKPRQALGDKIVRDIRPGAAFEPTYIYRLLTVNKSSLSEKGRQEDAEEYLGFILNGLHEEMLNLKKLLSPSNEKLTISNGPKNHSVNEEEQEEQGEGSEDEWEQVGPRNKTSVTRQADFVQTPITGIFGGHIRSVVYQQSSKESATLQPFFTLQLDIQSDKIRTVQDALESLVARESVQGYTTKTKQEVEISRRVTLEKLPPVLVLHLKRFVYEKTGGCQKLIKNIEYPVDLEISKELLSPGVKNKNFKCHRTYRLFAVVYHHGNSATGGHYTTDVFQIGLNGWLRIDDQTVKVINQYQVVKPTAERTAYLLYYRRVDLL
Method in brief: as §1

USP15 = target: T6, USP15 (UniProt Q9Y4E8)
T6 sequence (whole entry): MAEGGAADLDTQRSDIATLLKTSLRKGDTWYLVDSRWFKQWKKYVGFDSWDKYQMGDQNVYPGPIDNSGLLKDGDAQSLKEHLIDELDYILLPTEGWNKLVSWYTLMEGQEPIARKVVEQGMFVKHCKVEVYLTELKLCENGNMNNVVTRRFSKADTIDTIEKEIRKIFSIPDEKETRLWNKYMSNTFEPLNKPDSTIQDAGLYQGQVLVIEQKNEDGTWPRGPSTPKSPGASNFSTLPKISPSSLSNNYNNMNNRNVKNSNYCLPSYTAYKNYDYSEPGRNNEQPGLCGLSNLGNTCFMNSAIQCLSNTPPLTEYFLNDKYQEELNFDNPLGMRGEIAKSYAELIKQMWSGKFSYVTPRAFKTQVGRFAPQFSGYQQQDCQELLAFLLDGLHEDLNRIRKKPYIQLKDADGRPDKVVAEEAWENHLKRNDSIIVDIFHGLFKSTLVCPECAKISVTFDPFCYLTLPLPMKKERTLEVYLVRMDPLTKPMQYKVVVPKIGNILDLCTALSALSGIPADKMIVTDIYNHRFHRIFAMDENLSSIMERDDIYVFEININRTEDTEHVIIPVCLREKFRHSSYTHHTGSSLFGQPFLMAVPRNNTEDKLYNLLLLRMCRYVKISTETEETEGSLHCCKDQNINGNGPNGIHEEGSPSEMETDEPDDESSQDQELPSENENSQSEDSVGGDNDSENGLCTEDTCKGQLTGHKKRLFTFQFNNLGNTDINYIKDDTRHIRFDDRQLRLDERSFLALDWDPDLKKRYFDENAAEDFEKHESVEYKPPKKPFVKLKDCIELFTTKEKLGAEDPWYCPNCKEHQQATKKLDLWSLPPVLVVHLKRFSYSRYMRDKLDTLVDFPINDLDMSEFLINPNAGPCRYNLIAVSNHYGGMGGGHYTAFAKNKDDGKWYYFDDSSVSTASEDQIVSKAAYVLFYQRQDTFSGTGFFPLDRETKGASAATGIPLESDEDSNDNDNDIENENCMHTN
Method in brief: as §1

USP16 = USP16 (UniProt Q9Y5T5)
USP16, sequence (Q9Y5T5 whole entry, looked up): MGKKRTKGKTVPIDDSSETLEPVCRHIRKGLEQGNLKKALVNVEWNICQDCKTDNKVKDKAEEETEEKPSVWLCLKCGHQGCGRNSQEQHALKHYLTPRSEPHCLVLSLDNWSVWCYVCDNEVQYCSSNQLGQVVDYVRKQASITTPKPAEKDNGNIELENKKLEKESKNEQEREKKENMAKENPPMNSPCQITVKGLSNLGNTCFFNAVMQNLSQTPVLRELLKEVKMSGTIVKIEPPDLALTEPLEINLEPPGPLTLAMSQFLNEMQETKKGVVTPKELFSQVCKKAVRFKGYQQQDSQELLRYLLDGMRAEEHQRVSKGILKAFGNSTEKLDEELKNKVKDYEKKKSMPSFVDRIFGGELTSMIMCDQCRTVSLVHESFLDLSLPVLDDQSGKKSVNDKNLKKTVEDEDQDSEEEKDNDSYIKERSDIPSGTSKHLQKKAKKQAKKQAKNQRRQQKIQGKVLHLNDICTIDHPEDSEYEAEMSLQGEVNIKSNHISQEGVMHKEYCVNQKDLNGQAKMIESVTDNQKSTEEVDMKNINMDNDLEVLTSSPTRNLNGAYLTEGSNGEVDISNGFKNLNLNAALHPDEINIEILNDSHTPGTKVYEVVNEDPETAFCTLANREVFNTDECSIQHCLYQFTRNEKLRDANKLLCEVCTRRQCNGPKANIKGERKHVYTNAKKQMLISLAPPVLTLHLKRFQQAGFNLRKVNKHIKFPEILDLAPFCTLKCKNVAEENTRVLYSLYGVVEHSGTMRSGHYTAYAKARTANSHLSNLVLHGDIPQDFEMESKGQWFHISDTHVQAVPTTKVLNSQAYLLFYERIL
Method in brief: as §1

Measured: log2 ratio of Biotin-Ahx-Ub-VS probe labelling

COc1ccccc1C(C)NC(=O)CCl (stereo not given)
inactive: OTUD6B -0.401 | OTUD7B -0.997 | PRPF8 -0.14 | PSMD7 -0.451 | UCHL5 -0.318 | USP10 -0.0811 | USP15 -0.251 | USP16 -0.386
active: UCHL1 -1.47 | UCHL3 -1.18
